Data published in paper PMC7862700, “An all-to-all approach to the identification of sequence-specific readers for epigenetic DNA modifications on cytosine”.

Columns and labels:
Experiment in all cases: DAPPL (digital affinity profiling via proximity ligation, sequencing); 10 mM Tris-HCl pH 7.5, 50 mM NaCl, 1 mM DTT, 4% glycerol, room temperature, 30 min; GST-TFs on glutathione beads, 16-mer random dsDNA library, 0.1% formaldehyde crosslink after washing; high values mean tight binding
FEV = target: T1, FEV (Homo sapiens, UniProt Q99581 1-238); details: protein: recombinant; tags: N-terminal GST; dsDNA, one strand shown
T1 sequence: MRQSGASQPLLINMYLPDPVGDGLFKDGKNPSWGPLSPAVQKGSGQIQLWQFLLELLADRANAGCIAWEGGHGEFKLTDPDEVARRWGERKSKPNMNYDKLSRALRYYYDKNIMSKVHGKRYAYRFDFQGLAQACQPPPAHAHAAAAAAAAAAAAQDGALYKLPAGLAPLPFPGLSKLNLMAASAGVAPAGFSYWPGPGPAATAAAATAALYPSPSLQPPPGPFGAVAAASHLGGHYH
Summary of the method: (§1)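 Binding signal is each hexamer's read frequency for a factor divided by its frequency in the tag-only sample. The factors were GST-fused human transcription factors from yeast, captured on glutathione beads, DNA-barcoded and pooled with that sample. Pools were incubated with 200 nmole of a random double-stranded 16-mer DNA library in Tris/NaCl/DTT/glycerol buffer at room temperature for 30 min, then washed, crosslinked with 0.1% formaldehyde, proximity-ligated with BsaI/T4 ligase (1 h, 37 °C), PCR-amplified and sequenced on an Illumina NextSeq500.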

ETV5 = ETV5 (Homo sapiens, UniProt P41161 1-510); details: protein: recombinant; tags: N-terminal GST; dsDNA, one strand shown
Summary of the method: as §1

HSF1 = HSF1 (Homo sapiens, UniProt Q00613 1-529); details: protein: recombinant; tags: N-terminal GST; chain copies: 3; dsDNA, one strand shown
Summary of the method: as §1

SPIC = target: T2, SPIC (Homo sapiens, UniProt Q8N5J4 1-248); details: protein: recombinant; tags: N-terminal GST; dsDNA, one strand shown
T2 sequence: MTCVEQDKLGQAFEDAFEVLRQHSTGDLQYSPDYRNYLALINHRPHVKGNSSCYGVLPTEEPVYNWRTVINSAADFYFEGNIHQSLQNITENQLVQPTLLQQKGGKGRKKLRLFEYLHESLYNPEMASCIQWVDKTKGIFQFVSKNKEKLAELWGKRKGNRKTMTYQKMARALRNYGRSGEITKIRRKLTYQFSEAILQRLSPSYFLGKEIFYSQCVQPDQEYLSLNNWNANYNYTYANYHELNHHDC
Summary of the method: as §1

ELF4 = ELF4 (Homo sapiens, UniProt Q99607 1-663); details: protein: recombinant; tags: N-terminal GST; dsDNA, one strand shown
Summary of the method: as §1

ELK4 = target: T3, ELK4 (Homo sapiens, UniProt P28324-2 1-405); details: protein: recombinant; tags: N-terminal GST; dsDNA, one strand shown
T3 sequence: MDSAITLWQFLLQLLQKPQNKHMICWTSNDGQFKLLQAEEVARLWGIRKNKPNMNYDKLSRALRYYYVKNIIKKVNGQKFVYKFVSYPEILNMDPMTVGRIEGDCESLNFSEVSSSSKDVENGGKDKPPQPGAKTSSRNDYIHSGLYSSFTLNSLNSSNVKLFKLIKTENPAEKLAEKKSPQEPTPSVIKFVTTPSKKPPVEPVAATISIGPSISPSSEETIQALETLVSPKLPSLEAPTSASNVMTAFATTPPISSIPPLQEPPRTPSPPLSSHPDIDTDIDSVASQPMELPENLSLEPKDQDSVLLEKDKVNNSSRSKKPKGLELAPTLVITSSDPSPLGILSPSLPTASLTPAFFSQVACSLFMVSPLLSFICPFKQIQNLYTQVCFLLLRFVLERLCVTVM
Summary of the method: as §1

ETV2 = target: T4, ETV2 (Homo sapiens, UniProt O00321 1-342); details: protein: recombinant; tags: N-terminal GST; dsDNA, one strand shown
T4 sequence: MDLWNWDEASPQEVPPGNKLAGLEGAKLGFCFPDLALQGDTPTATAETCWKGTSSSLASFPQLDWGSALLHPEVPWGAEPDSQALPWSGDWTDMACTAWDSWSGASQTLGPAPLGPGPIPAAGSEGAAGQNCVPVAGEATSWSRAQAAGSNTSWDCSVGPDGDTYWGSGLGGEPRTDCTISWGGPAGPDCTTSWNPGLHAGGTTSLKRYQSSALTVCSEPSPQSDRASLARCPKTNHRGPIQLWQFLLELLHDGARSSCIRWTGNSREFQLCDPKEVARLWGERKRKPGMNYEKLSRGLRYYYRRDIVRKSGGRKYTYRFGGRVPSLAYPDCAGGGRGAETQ
Summary of the method: as §1

ELF3 = target: T5, ELF3 (Homo sapiens, UniProt P78545 1-371); details: protein: recombinant; tags: N-terminal GST; dsDNA, one strand shown
T5 sequence: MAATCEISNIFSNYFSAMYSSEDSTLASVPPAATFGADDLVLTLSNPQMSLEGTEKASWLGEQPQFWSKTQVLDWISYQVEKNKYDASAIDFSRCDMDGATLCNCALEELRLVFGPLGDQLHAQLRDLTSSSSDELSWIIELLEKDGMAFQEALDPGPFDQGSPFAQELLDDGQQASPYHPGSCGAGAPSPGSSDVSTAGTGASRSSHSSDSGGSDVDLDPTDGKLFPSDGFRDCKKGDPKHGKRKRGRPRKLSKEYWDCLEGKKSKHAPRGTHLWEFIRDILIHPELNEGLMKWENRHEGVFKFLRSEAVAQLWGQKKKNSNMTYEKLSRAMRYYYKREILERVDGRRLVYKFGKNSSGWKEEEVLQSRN
Summary of the method: as §1

CRX = CRX (Homo sapiens, UniProt O43186 1-299); details: protein: recombinant; tags: N-terminal GST; dsDNA, one strand shown
Summary of the method: as §1

ETV1 = ETV1 (Homo sapiens, UniProt P50549 1-477); details: protein: recombinant; tags: N-terminal GST; dsDNA, one strand shown
Summary of the method: as §1

ERF = target: T6, ERF (Homo sapiens, UniProt P50548 1-548); details: protein: recombinant; tags: N-terminal GST; dsDNA, one strand shown
T6 sequence: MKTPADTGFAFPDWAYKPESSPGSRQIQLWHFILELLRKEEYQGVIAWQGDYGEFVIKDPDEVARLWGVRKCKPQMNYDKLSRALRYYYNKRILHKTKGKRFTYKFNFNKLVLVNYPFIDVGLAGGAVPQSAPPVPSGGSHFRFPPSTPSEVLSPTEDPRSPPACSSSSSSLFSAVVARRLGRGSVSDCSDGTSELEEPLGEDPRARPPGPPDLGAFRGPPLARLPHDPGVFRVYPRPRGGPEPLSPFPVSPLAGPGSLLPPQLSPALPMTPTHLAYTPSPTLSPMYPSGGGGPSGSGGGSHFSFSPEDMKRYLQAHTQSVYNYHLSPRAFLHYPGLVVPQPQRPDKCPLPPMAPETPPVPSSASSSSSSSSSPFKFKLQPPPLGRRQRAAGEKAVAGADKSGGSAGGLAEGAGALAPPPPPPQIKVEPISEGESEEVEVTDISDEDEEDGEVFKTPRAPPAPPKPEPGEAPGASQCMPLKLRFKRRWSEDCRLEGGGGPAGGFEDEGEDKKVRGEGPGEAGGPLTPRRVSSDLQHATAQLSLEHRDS
Summary of the method: as §1

ETV3L = target: T7, ETV3L (Homo sapiens, UniProt Q6ZN32 1-361); details: protein: recombinant; tags: N-terminal GST; dsDNA, one strand shown
T7 sequence: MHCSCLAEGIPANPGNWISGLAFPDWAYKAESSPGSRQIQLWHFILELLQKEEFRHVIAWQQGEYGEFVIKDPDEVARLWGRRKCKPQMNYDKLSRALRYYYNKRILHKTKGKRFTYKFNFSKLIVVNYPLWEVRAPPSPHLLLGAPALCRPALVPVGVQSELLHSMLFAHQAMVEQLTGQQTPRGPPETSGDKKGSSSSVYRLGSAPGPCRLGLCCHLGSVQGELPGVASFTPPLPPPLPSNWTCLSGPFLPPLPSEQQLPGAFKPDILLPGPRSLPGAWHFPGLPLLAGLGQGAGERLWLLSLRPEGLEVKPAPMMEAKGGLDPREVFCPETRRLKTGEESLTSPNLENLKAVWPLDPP
Summary of the method: as §1

ETS2 = target: T8, ETS2 (Homo sapiens, UniProt P15036 1-469); details: protein: recombinant; tags: N-terminal GST; dsDNA, one strand shown
T8 sequence: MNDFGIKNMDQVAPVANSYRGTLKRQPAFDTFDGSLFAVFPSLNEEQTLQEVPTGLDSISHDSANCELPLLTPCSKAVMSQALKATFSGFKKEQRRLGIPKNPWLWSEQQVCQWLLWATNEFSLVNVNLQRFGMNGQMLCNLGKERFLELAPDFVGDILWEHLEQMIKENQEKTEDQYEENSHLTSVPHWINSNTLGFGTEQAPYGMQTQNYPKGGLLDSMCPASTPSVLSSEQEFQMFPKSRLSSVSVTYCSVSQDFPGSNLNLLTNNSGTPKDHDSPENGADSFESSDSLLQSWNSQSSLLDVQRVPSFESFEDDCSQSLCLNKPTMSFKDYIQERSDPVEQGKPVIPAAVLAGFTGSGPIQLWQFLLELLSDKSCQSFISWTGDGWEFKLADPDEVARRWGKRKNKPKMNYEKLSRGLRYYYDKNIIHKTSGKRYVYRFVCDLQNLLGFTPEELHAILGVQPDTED
Summary of the method: as §1

SPDEF = target: T9, SPDEF (Homo sapiens, UniProt O95238 1-335); details: protein: recombinant; tags: N-terminal GST; dsDNA, one strand shown
T9 sequence: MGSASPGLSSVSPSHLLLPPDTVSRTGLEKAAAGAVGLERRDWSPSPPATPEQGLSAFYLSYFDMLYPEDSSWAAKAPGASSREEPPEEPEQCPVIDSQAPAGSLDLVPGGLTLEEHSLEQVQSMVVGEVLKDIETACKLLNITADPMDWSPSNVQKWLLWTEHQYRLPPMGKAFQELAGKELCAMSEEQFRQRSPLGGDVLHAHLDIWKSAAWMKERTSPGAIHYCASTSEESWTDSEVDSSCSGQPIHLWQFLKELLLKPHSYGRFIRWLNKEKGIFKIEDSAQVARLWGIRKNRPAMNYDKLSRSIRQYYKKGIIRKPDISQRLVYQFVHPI
Summary of the method: as §1

ETV7 = target: T10, ETV7 (Homo sapiens, UniProt Q9Y603 1-341); details: protein: recombinant; tags: N-terminal GST; dsDNA, one strand shown
T10 sequence: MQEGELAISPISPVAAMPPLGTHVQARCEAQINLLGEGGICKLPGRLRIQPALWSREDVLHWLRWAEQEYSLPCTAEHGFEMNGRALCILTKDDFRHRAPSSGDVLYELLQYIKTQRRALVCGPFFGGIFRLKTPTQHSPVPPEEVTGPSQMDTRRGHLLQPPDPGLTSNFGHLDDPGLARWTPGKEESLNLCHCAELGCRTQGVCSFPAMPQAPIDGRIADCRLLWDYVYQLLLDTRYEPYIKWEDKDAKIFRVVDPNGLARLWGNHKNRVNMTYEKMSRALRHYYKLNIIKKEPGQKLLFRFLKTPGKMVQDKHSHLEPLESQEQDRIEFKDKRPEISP
Summary of the method: as §1

ELF5 = target: T11, ELF5 (Homo sapiens, UniProt Q9UKW6-2 1-255); details: protein: recombinant; tags: N-terminal GST; dsDNA, one strand shown
T11 sequence: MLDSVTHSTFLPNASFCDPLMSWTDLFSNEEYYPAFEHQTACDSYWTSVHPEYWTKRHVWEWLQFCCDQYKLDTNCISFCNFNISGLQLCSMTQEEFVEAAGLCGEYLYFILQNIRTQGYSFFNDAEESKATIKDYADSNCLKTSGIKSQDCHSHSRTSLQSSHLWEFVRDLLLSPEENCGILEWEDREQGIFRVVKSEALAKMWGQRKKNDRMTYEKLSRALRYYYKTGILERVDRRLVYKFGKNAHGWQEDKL
Summary of the method: as §1

ETV3 = target: T12, ETV3 (Homo sapiens, UniProt P41162-2 1-143); details: protein: recombinant; tags: N-terminal GST; dsDNA, one strand shown
T12 sequence: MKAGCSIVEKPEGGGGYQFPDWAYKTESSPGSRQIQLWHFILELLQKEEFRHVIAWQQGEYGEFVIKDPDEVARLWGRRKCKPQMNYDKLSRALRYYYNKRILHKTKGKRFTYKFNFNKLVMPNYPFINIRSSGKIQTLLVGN
Summary of the method: as §1

ETV6 = ETV6 (Homo sapiens, UniProt P41212 1-452); details: protein: recombinant; tags: N-terminal GST; dsDNA, one strand shown
Summary of the method: as §1

Chain of ETV6 (P41212 whole entry): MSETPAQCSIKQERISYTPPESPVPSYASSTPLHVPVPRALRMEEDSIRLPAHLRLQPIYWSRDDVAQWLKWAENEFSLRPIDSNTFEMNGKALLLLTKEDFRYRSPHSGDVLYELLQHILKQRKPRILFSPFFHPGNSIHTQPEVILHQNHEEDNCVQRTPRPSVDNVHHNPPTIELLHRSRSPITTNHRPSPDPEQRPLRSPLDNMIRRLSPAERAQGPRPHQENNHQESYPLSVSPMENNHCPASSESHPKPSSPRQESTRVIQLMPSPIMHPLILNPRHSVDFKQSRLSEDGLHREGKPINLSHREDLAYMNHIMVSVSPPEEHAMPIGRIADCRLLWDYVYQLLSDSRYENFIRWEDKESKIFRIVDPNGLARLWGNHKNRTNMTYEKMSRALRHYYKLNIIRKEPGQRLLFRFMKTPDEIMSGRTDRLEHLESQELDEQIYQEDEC
Chain of ETV1 (P50549 whole entry): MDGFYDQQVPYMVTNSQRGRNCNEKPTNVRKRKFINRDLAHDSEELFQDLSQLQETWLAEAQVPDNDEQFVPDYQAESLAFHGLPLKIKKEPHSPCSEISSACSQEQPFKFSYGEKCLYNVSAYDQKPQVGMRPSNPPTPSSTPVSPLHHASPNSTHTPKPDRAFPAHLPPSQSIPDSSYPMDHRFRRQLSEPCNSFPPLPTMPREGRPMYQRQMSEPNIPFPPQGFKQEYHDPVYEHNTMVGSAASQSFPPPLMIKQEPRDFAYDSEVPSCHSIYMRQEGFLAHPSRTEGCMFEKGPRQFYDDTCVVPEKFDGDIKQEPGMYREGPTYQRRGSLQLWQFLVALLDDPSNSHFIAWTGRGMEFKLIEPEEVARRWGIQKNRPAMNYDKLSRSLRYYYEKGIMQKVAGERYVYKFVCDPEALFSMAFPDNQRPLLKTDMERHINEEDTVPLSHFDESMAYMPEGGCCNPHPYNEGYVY
Chain of ETV5 (P41161 whole entry): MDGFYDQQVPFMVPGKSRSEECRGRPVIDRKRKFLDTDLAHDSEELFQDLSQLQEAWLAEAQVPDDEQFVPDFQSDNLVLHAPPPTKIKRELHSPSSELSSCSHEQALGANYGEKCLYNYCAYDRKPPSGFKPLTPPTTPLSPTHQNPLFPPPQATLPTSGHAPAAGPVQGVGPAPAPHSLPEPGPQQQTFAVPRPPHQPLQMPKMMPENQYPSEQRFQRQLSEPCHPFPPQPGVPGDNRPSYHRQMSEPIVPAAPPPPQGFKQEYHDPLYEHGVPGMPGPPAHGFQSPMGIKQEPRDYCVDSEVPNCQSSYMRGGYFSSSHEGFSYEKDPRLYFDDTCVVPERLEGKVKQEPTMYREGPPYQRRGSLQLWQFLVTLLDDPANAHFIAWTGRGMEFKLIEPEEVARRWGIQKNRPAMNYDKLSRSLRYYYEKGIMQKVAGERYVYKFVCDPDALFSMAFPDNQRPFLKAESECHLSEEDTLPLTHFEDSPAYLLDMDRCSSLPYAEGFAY
Chain of ELF4 (Q99607 whole entry): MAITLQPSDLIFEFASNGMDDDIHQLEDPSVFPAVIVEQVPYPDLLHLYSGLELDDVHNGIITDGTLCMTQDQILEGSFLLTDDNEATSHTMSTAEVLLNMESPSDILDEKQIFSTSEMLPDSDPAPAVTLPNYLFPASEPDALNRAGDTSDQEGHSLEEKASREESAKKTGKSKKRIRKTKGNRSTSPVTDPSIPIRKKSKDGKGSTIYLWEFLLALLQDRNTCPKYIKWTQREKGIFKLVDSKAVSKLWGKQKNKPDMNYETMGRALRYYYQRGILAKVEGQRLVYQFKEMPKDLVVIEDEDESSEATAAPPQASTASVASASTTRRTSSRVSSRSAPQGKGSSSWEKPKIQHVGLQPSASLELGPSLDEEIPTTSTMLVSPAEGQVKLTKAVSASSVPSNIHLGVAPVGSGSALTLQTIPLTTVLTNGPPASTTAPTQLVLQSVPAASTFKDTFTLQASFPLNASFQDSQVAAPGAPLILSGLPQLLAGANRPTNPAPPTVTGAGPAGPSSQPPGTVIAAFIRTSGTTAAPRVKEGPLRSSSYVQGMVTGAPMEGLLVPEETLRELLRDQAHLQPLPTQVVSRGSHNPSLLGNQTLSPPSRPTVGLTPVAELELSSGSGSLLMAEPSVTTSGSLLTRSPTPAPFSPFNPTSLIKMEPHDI
Chain of HSF1 (Q00613 whole entry): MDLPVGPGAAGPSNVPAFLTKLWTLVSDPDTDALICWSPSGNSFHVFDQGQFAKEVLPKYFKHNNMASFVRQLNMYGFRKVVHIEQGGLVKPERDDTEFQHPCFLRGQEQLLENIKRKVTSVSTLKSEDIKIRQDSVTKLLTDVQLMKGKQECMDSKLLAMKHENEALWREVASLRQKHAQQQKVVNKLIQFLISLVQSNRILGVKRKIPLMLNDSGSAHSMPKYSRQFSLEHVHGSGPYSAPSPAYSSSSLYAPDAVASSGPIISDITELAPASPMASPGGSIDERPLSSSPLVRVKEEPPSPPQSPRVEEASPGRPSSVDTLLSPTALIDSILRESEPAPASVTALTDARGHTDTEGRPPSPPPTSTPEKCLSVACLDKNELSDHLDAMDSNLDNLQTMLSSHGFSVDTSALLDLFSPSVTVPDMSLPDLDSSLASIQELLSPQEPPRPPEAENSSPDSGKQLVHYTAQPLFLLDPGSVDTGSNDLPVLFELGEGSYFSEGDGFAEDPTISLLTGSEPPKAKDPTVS
Chain of CRX (O43186 whole entry): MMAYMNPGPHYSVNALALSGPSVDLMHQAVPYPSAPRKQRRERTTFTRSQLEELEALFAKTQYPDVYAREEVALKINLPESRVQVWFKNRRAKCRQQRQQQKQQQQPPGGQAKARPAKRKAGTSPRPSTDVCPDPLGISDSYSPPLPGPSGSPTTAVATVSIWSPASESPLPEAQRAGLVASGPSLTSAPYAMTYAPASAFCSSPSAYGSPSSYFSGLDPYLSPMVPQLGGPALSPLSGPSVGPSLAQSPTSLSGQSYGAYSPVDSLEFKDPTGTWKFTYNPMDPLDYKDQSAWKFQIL

With CCGATA the binding signal (FEV) was 1.14 fold enrichment (6-mer frequency, TF over GST control), the binding signal (ETV5) was 1.15 fold enrichment (6-mer frequency, TF over GST control) and the binding signal (HSF1) was 1.16 fold enrichment (6-mer frequency, TF over GST control). For the same sequence, the binding signal (SPIC) was 1.2 fold enrichment (6-mer frequency, TF over GST control), the binding signal (ELF4) was 1.2 fold enrichment (6-mer frequency, TF over GST control) and the binding signal (ELK4) was 1.08 fold enrichment (6-mer frequency, TF over GST control). The binding signal (ETV2) was 1.25 fold enrichment (6-mer frequency, TF over GST control), the binding signal (ELF3) was 1.05 fold enrichment (6-mer frequency, TF over GST control) and the binding signal (CRX) was 1.27 fold enrichment (6-mer frequency, TF over GST control). The binding signal (ETV1) was 1.16 fold enrichment (6-mer frequency, TF over GST control), the binding signal (ERF) was 1.13 fold enrichment (6-mer frequency, TF over GST control) and the binding signal (ETV3L) was 1.05 fold enrichment (6-mer frequency, TF over GST control). The binding signal (ETS2) was 1.16 fold enrichment (6-mer frequency, TF over GST control), the binding signal (SPDEF) was 1.05 fold enrichment (6-mer frequency, TF over GST control) and the binding signal (ETV7) was 1.06 fold enrichment (6-mer frequency, TF over GST control). The binding signal (ELF5) was 1.1 fold enrichment (6-mer frequency, TF over GST control), the binding signal (ETV3) was 1.14 fold enrichment (6-mer frequency, TF over GST control) and the binding signal (ETV6) was 1.12 fold enrichment (6-mer frequency, TF over GST control).
